Laboratory results reported in PubChem BioAssay (NCATS).
Inconclusive results are not listed. The source made the active and inactive calls. The call rests on the fitted dose curve.

target: Vitamin D3 receptor (Homo sapiens) (UniProt P11473); test: qHTS assay for small molecule agonists of vitamin D receptor signaling (AID 588543); conditions: HEK293T VDR-UAS-bla, beta-lactamase ratio, 16 h; series mostly up to 76.8 µM; activation: at the top concentration
Excerpt: NIH Chemical Genomics Center [NCGC]
U.S. Environmental Protection Agency [EPA]
National Institutes of Environmental Health Sciences [NIEHS]
National Toxicology Program [NTP]
The Vitamin D receptor (VDR) is a member of nuclear hormone receptor superfamily and it plays a critical role in calcium homeostasis and bone metabolism. It plays a role in inducing cell differentiation, inhibiting cell growth and in thrombogenicity. So, VDR that mediates these effects represents a pharmacological target in prevention and treatment of hyperproliferative malignancies, such as cancer and psoriasis, cardiovascular, immunological, inflammatory and renal diseases etc.
NCGC Assay Protocol Summary
Using a beta-lactamase reporter-gene under control of Vitamin D receptor (VDR) response element, a cell-based assay [GeneBLAzer (VDR -UAS-bla assay developed by Invitrogen] was used to measure VDR ligands signaling. GeneBLAzer VDR -UAS-bla HEK293T cells were used with assay medium containing 2% charcoal-stripped FBS. The assay was performed in clear bottom black Greiner 1536-well plates. 1-alpha,25-Dihydroxy vitaminD3 was used as a positive control in the screen. Library compounds were measured for their ability to stimulate the reporter gene activity. Compounds were screened in a titration series in 1536-well format. The fluorescence intensity (405 nm excitation, 460/530 nm emission) was measured using an EnVision plate reader. Data was normalized relative to 1-alpha,25-Dihydroxy vitaminD3 control (50 nM, 100%) and DMSO only wells (basal, 0%). Concentration-response titration points for each compound were fitted to the Hill equation yielding concentrations of half-maximal stimulation (EC50) and maximal response (efficacy) values.
qHTS protocol for VDR beta-lactamase assay in agonist mode
[Step] [Parameter] [Value] [Description]
1. Reagent; 6 uL; 2000 cells/well
2. Incubation; 37 C for 5 hrs
4. Controls (1-alpha,25-Dihydroxy vitaminD3); 23 nL,
- Final concentrations of 50 nM and 15 nM in two columns
5. Incubation; 37 C for 16 hrs
6. Detection reagent; 1 uL of CCF4-dye
7. Incubation; RT for 2 hrs
8. Detection; Fluorescence; Envision plate reader

Sequence of Vitamin D3 receptor (Homo sapiens) (P11473 whole entry, looked up): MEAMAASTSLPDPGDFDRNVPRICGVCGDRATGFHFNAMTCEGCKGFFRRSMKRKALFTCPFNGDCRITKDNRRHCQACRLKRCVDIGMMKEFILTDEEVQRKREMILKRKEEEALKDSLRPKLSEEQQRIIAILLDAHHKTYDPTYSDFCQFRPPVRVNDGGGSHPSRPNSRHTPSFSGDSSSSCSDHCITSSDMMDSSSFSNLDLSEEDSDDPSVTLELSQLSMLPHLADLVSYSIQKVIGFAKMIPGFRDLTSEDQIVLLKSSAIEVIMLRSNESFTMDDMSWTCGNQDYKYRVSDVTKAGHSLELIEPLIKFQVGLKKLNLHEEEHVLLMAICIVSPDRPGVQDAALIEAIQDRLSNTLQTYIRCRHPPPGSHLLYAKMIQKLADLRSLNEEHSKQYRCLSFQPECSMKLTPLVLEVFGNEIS

| Compound | activation | outcome |
| --- | --- | --- |
| O=C(O)C1(O)c2ccccc2-c2ccc(Cl)cc21 (stereo not given) | -6.39% (inactive) | – |
| CC(C)(C#N)N=NC(C)(C)C#N | 3.35% (inactive) | – |
| CCN(CC)C(=O)SCc1ccc(Cl)cc1 | 2.18% (inactive) | – |
| Cc1cc(C)nc(NC(=O)NS(=O)(=O)c2ccccc2C(=O)OC2COC2)n1 | 7.02% (inactive) | – |
| C=CC(=O)NCO | – | inactive |
| O=C1C=C2C(=CCOC2O)O1 (stereo not given) | 26.1% (inactive) | – |
| CCOP(=S)(Oc1cnc(C(C)(C)C)nc1)OC(C)C (stereo not given) | -4.43% (inactive) | – |
| O=C=Nc1ccc(Cl)cc1 | -1% (inactive) | – |
| COc1ccc(C(O)(c2cncnc2)C2CC2)cc1 (stereo not given) | -0.942% (inactive) | – |
| O=[N+]([O-])c1ccc(Oc2ccc(C(F)(F)F)cc2[N+](=O)[O-])cc1 | -11% (inactive) | – |
| N#Cc1c[nH]cc1-c1cccc2c1OC(F)(F)O2 | 1.41% (inactive) | – |
| O=P(O)(O)CN(CP(=O)(O)O)CP(=O)(O)O | 0.83% (inactive) | – |
| ClC1=C(Cl)[C@@]2(Cl)[C@H]3C[C@@H](Cl)[C@H](Cl)[C@H]3[C@@]1(Cl)C2(Cl)Cl | -11.6% (inactive) | – |
| O=C1C=CC(=O)c2ccccc21 | -3.7% (inactive) | – |
| CCCSC(=O)N(CCC)CCC | 0.928% (inactive) | – |
| CCOP(=S)(OCC)SCn1c(=O)oc2cc(Cl)ccc21 | -8.42% (inactive) | – |
| CC(C)(C)OOC(C)(C)c1ccc(C(C)(C)OOC(C)(C)C)cc1 | 8.6% (inactive) | – |
| CCCCC(CC)CO[N+](=O)[O-] (stereo not given) | -0.428% (inactive) | – |
| CCOC1Oc2ccc(OS(C)(=O)=O)cc2C1(C)C (stereo not given) | -1.5% (inactive) | – |
| CCOP(=S)(OCC)SCC(=O)NC(C)C | -4.02% (inactive) | – |

| Compound | activation | outcome |
| --- | --- | --- |
| CCOP(=S)(S)OCC | 2.02% (inactive) | – |
| CS(=O)(=O)c1cc(C(F)(F)F)ccc1C(=O)c1cnoc1C1CC1 | -6.83% (inactive) | – |
| CC1(C)[C@H](C=C(Cl)Cl)[C@H]1C(=O)O[C@H](C#N)c1ccc(F)c(Oc2ccccc2)c1 | – | inactive |
| O=[As](O)(O)O | 4.29% (inactive) | – |
| CC1(c2ccc(Oc3ccccc3)cc2)OC(=O)N(Nc2ccccc2)C1=O (stereo not given) | 5.36% (inactive) | – |
| COC(=O)c1ccccc1S(=O)(=O)NC(=O)Nc1nc(C)nc(OC)n1 | 1.66% (inactive) | – |
| COc1nc(C)nc(NC(=O)NS(=O)(=O)c2ccccc2CCC(F)(F)F)n1 | 1.36% (inactive) | – |
| CC(C)(C)[C@@H](O)/C(=C\c1ccc(Cl)cc1Cl)n1cncn1 | -10.4% (inactive) | – |
| COP(=O)(OC)Oc1ccc([N+](=O)[O-])cc1 | 4.34% (inactive) | – |
| CCOP(=O)(NC(C)C)Oc1ccc(S(C)=O)c(C)c1 (stereo not given) | -2.23% (inactive) | – |
| CN(C)c1nc(=O)n(C2CCCCC2)c(=O)n1C | -2.62% (inactive) | – |
| CCCCN(CC)c1c([N+](=O)[O-])cc(C(F)(F)F)cc1[N+](=O)[O-] | -0.461% (inactive) | – |
| Cc1cc(C)nc(Nc2ccccc2)n1 | -4.48% (inactive) | – |
| O=C(NC(=O)c1c(F)cccc1F)Nc1cc(Cl)c(OC(F)(F)C(F)C(F)(F)F)c(Cl)c1F (stereo not given) | 2.03% (inactive) | – |
| CC1(C)[C@H](C(=O)O[C@H](C#N)c2cccc(Oc3ccccc3)c2)[C@@H]1/C=C(\Cl)C(F)(F)F | 5.16% (inactive) | – |
| CCCCOCN(C(=O)CCl)c1c(CC)cccc1CC | -8.42% (inactive) | – |
| CC(C)C(=O)OCC(C)(C)C(OC(=O)C(C)C)C(C)C (stereo not given) | 4.16% (inactive) | – |
| CCCCCCCCCCCC#N | 5.85% (inactive) | – |
| COP(=S)(OC)Oc1c(Cl)cc(C)cc1Cl | -5.73% (inactive) | – |
| CC1=NNC(=O)N(/N=C/c2cccnc2)C1 | 1.31% (inactive) | – |
